KB-3-1 cytotox: KB-3-1 parental cell cytotoxicity. Potency, µM (titrated, usually from 46.1 µM), actives largely listed as cytotoxic. KB-3-1 viability, CellTiter-Glo ATP luminescence, 72 h. AID 1347075. hit rate 1.4% among 400,000; further: nearly all actives have a fitted effect of over 60% in size
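72 h, 37 °C compound treatment of KB-3-1 parental cells; CellTiter-Glo added, 10 min, luminescence read. Data corrected against DMSO-only plates and normalized before curve fitting.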
SW480 rerep: DNA re-replication induction in SW480 cells; SW480 DNA re-replication, Hoechst DNA content imaging, 48 h; Potency, µM (titrated, usually from 46.1 µM), actives largely listed as activators; hit rate 1.8% among 340,000; AID 624297; further: nearly all actives have a fitted effect of over 55% in size
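SW480 cells exposed to compounds for 48 hr at 37 C, 5% CO2, then Hoechst-stained 40 min. Nuclear DNA content imaged by fluorescence scanning (405 nm excitation, 500-530 nm emission); re-replication scored as increased high-intensity nuclei.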
MCF10A rerep: inducers of DNA re-replication in MCF 10A breast cells; MCF 10A DNA re-replication, Hoechst nuclear intensity, 48 h; Potency, µM (titrated, usually from 46.1 µM), most hits filed as activators; hit rate 2.9% among 350,000; further: nearly all actives have a fitted effect of over 50% in size
ELG1 DNA repair: ELG1-dependent DNA repair inhibition; Potency, µM (highest dose often 46.1 µM), most hits filed as inhibitors; hit rate 2.3% among 330,000; AID 504467; HEK293T ELG1-luciferase reporter, luminescence, 16 h; DNA damage induced by 5-fluorouridine; further: nearly all actives have a fitted effect of over 55% in size
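Quantitative HTS, concentration-response format. 2,000 cells/well co-treated with 5-fluorouridine and compound, 16 hr in 5% CO2 at 37 °C; ONE-Glo luminescence read after 30 min.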
KB-V1 cytotox: kills drug-selected multidrug resistant KB-V1 cells. KB-V1 MDR cells viability, CellTiter-Glo, 72 h. Potency, µM (highest dose often 46.1 µM), hits mostly cytotoxic. hit rate 3.4% among 400,000; further: nearly all actives have a fitted effect of over 60% in size
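Drug-selected KB-V1 cells, grown in DMEM lacking phenol red with 10% FBS, receive compound titrations; after three days at 37 degrees C, surviving cell ATP is quantified by CellTiter-Glo luminescence and responses normalized and curve-fitted.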
Numbers stand for hits; . = inactive; ? = inconclusive; / = no result shown; [ ] = dose if it differs, or a comment. Most compounds without a hit are left out; they make up all but 8.2% or so of the library. The call rests on the fitted dose curve; in most records, active means well fitted curve in the direction sought with a large enough effect; inconclusive means small, poorly fitted or top-dose-only effect, or another doubt; inactive means no such curve, though single readings can be large; an effect the other way counts as inactive or inconclusive.

SMILES	KB-3-1 cytotox	SW480 rerep	MCF10A rerep	ELG1 DNA repair	KB-V1 cytotox
O=C(c1cc2c(s1)-c1ccccc1S(=O)(=O)C2)N1CCN(Cc2ccccc2)CC1	?	.	.	13µM	?
O=C(CCC(=O)N1CCc2ccccc2C1)N1CCN(S(=O)(=O)c2ccccc2)CC1	.	.	.	?	13µM
CCC(C)NC(=O)c1ccc(NC(=O)CC2SC(N3CCCC3)=NC2=O)cc1 (centres undefined)	.	.	.	.	.
CCCN(CCC)S(=O)(=O)c1ccc(C(=O)N2CCCc3ccccc32)cc1	?	?	23.1µM	?	?
COc1ccc(CC(NC(C)=O)C(=O)NC2CCN(c3nc(C)cc(C)c3C#N)CC2)cc1OC (centres undefined)	.	.	0.58µM	?	.
O=C(Nc1ccc(N2CCOCC2)c(Cl)c1)C1CCCCC1	?	.	?	21µM	?
O=[N+]([O-])c1cc([N+](=O)[O-])c(Oc2cccnc2Br)cc1NN1CCCCC1	?	.	?	?	.
Cc1ccc(-n2c(Cc3cccn3C)nnc2SCC(=O)N2CCc3ccccc32)cc1	.	.	.	.	6.5µM
CCCC(C)C(=O)Nc1nc(C)c(-c2csc(Nc3ccc(Cl)cc3)n2)s1 (centres undefined)	8.2µM	?	.	?	.
O=C(c1ccc(CS(=O)Cc2ccccc2Cl)o1)N1CCN(c2ccccn2)CC1 (centres undefined)	.	.	.	20.6µM	18.4µM
O=C(COC(=O)c1ccc(NS(=O)(=O)c2cccs2)cc1O)Nc1nc2ccccc2s1	?	.	.	.	.
O=c1ccn(Cc2ccccc2)c(=O)n1Cc1ccccc1	.	.	21µM	.	.
C[n+]1c2n(c3ccccc31)N=C(c1ccc(-c3ccccc3)cc1)CS2	.	.	.	?	.
CCCCN(C)c1c(C)nc2ccc(C(=O)Nc3ccc(OC)c(OC)c3)cn12	.	/	/	/	.
O=C(c1cccnc1)N(Cc1ccccc1)C(c1ccccc1)c1nc2ccccc2[nH]1 (centres undefined)	.	/	/	/	.
CCc1cccc(NC(=O)c2cc3c(=O)[nH]c4ccccc4c3n2C)c1	.	/	/	/	.
CC[C@]12c3[nH]c4cc(-c5ccco5)ccc4c3CCN1C(=O)[C@@H](CC(=O)NCCC1=CCCCC1)C[C@@H]2C(=O)N1CCN(C(=O)C2CC2)CC1	?	.	.	21µM	.
COc1cccc(-c2nnc(NC(=O)c3cccc(F)c3)o2)c1	.	.	23.1µM	.	?
COc1ccc(C(C(=O)NC2CCCC2)N(C(=O)c2snc(-c3ccc(F)cc3)c2N)c2ccc(F)cc2)cc1 (centres undefined)	?	16µM	?	.	?
CCOC(=O)c1c(NC(=O)c2cc(=O)c3c(C)cc(C)cc3o2)sc(C)c1C	.	/	/	/	.
O=C(NCC(c1ccco1)N1CCCCC1)c1cccc(NS(=O)(=O)c2ccc(Br)cc2)c1 (centres undefined)	.	.	18.4µM	.	?
COc1cc2c(C(=O)NC3CCCCCC3)cn(C)c(=O)c2cc1OC	.	.	.	.	.
CN1CCN(S(=O)(=O)c2ccc(Nc3ccc(F)cc3)c([N+](=O)[O-])c2)CC1	.	29.1µM	?	.	?
COc1cc(C2CC(=O)N(c3ccc(C)cc3)C(=O)C2)cc(OC)c1OC	4.61µM	3.66µM	6.51µM	.	4.61µM
Cc1ccc(NC(=O)Cn2c(=O)n(Cc3nc(C)no3)c(=O)c3cc4c(cc32)OCO4)cc1	.	/	/	/	.
SMILES	KB-3-1 cytotox	SW480 rerep	MCF10A rerep	ELG1 DNA repair	KB-V1 cytotox
C=CCSc1nc2ccccc2n1Cc1nnc(-c2cccs2)o1	.	.	.	?	6.51µM
Cn1c2ccccc2c(=O)c2cc(C#Cc3ccc(N)cc3)ccc21	.	?	.	?	.
CC(=O)NCCc1csc(-c2ccccc2)n1	.	?	6.5µM	?	.
COC(=O)C1(CC2CC(c3ccc(Cl)cc3)=NO2)CCN(C(=O)OC(C)(C)C)CC1 (centres undefined)	.	.	?	.	.
Cc1nc(-c2ccccc2)nc2[nH]c(C(C)C)cc(=O)c12	.	.	9.2µM	.	?
CC1=C(C(=O)N2CCOCC2)CC(CC(=O)NCCCCc2ccccc2)C(=O)N1Cc1ccc(F)cc1 (centres undefined)	.	/	/	/	.
c1ccc(-c2cc(-c3ccccc3)n3ncnc3n2)cc1	.	.	.	.	.
Cn1c(-c2cc3c(C(F)(F)F)nn(C)c3s2)n[nH]c1=S	.	.	.	.	?
CCOc1ccc(-c2nnc(SCC(=O)Nc3ccc4c(c3)c3ccccc3n4CC)n2N)cc1	.	?	10.3µM	.	.
CC[C@]12c3[nH]c4ccc(Cl)cc4c3CCN1C(=O)[C@@H](CC(=O)NCc1cccc(C(F)(F)F)c1)C[C@@H]2C(=O)N1CCN(C(=O)c2ccco2)CC1	.	.	?	13µM	.
Fc1ccc(C[n+]2csc3ccccc32)cc1	.	.	?	.	.
COc1ccc(S(=O)(=O)Nc2ccc3oc4c(c3c2)CCCC4)cc1	.	/	/	/	?
CC[n+]1c(/C=C2\C=C(C)CC(C)(C)C2)sc2ccccc21	.	?	?	.	.
Cc1ccc(NC(=S)NCC(C)CSc2ccc(Cl)cc2)cc1 (centres undefined)	.	?	.	?	.
COc1ccc(C(=O)Nc2cc(C(=O)c3ccccc3)c(C)oc2=O)cc1	.	?	?	.	.
S=C(NCc1ccc2[nH]c3c(c2c1)CCCC3)Nc1ccccc1Cl	?	.	3.7µM	.	?
CCOC(=O)CSC1=Nc2ccccc2C2=NC(CCC(=O)NCc3ccc(OC)cc3)C(=O)N12 (centres undefined)	.	/	/	/	?
Cc1ccc2c(c1)C(=O)N1[C@H]3c4cc(Br)ccc4OC[C@@H]3[C@H](c3ccccc3)[C@]1(C)C(=O)N2	.	.	13µM	.	?
C=CCn1c(SCC(=O)Nc2ccc(NC(=O)c3ccco3)c(OC)c2)nnc1-c1ccncc1	.	.	.[0.0737 µM]	.	?
O=C1C2C(c3ccccc3)(C(=O)N1c1ccc(Cl)cc1)C2(c1ccccc1)c1ccccc1 (centres undefined)	.	.	.	6.5µM	?
N#CC(C(=S)Nc1ccccc1)c1nc2ccccc2[nH]1 (centres undefined)	.	?	?	13µM	?
COc1ccc(NC(=O)c2c(-c3c(Cl)cccc3Cl)noc2C)cn1	/	.	?	.	/
Cn1c(CSCc2ccc(F)cc2)nnc1SCC(=O)Nc1nccs1	?	.	.	16µM	23µM
COc1cc(/C=C(\C#N)C(=O)Nc2cccc(C(=O)O)c2)ccc1OCc1ccc(C)cc1	.	.	.	?	.
Cc1ccccc1-n1nnnc1Sc1nnnn1-c1ccccc1	?	?	15µM	?	?
CCCC(=O)Nc1ccc2c(c1)c1ccccc1n2CC	?	?	20.6µM	.	?
